Growth data for 9 molecules are collected here from PubChem BioAssay (NCI).

Assay in all cases: NCI-60 one-dose screen, 48 h (100 = growth as untreated, 0 = no growth, -100 = all killed)
Assay [1] concerns HT29 colon. The note with it: 10 µM unless noted.
For assay [2], the system named is SNB-19 CNS. The conditions noted are these: 10 µM unless noted.
The test system of assay [3] is U251 CNS. The conditions noted are these: 10 µM unless noted.
For assay [4], the system named is PC-3 prostate. The note with it: 10 µM unless noted.
Assay [5] relates to SK-MEL-5 melanoma. The note with it: 10 µM unless noted.
The subject of assay [6] is UACC-62 melanoma. The conditions noted are these: 10 µM unless noted.
Assay [7] relates to LOX IMVI melanoma. The note with it: 10 µM unless noted.
Assay [8] concerns SK-MEL-28 melanoma. The note with it: 10 µM unless noted.
Assay [9] deals with SK-MEL-2 melanoma. The note with it: 10 µM unless noted.
For assay [10], the system named is EKVX NSCLC. The conditions noted are these: 10 µM unless noted.
Assay [11] deals with SN12C renal. The conditions noted are these: 10 µM unless noted.
Assay [12] relates to UO-31 renal. The note with it: 10 µM unless noted.
Assay [13] has as its system TK-10 renal. The note with it: 10 µM unless noted.
Assay [14] deals with ACHN renal. The note with it: 10 µM unless noted.
Assay [15] deals with CAKI-1 renal. The conditions noted are these: 10 µM.
For assay [16], the system named is A498 renal. The note with it: 10 µM unless noted.
For assay [17], the system named is CCRF-CEM leukemia. The conditions noted are these: 10 µM unless noted.
For assay [18], the system named is MOLT-4 leukemia. The note with it: 10 µM unless noted.
For assay [19], the system named is SNB-75 CNS. The conditions noted are these: 10 µM unless noted.

The panel holds about 83,000 compounds, 20% with a hit somewhere; the sample as a whole holds those more often.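 Step 1: grow cells in 96-well plates. Step 2: add test compound at a single concentration. Step 3: incubate 48 h. Step 4: record percent growth.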 Values without a mark were called inactive. Active and inactive are the calls of the source. The calls were made as follows: active = growth percent below 10; inactive = the rest.

Regarding `COc1ccc(OC)c(NC2=C(Cl)C(=O)C(C)=C(C)C2=O)c1`, the growth in assay [1] was 105%; in assay [2], 95.3%; in [3], 94.1%; in assay [4], 77.6%; in assay [5], 89.6%; in assay [6], 93.8%. Further, the growth in assay [7] is 89.1%; in assay [8], 108%; in [9] it was 95.7%; in assay [10], 77.4%; in assay [11], 92.8%; in [12], 92.4%. The growth in [13] is 172%; in assay [14], 100%; in assay [15], 94%; in [16], 91.6%; in [17], 12.9%; in assay [18], 36%.
For `Cc1ccccc1NC1CC(=O)N(c2ccc(Cl)cc2Cl)C1=O` (centres undefined), the growth was 104% in assay [1]; 90.9% in assay [19]; 95.6% in assay [2]; 99.5% in assay [3]; 97.2% in [4]; 94.4% in assay [5]. The growth in assay [6] is 99.8%; in assay [7] it was 94.4%; in assay [8], 105%; in assay [10], 96.7%; in [11], 103%; in assay [12], 92.3%. In addition, the growth in assay [13] is 99.3%; in [14], 104%; in assay [15], 89.9%; in assay [17], 112%; in [18], 117%.
For the molecule `O=C(CCCCCCN1CC(=O)N2[C@@H](c3cccc(Br)c3)c3[nH]c4ccccc4c3C[C@H]2C1=O)NO`, the growth in [1] was 14.8%; in assay [2], 38%; in assay [3], 25%; in assay [4] it was 32.8%; in assay [5] it was 15.2%; in [6], 1.57% (active). The growth in assay [7] was -59.8% (active); in assay [8] it was 26.6%; in assay [9], 33.5%; in [10], 54.8%; in [11] it was 44.7%; in assay [12], 46.2%. In addition, the growth in [13] is 28.1%; in assay [14], 73.4%; in [15], 23.1%; in [16] it was 49.4%; in [17] it was 14.9%; in assay [18], 12.4%.
Consider `C/C(=N\NC(=O)CSc1nc2sc3c(c2c(=O)n1-c1ccccc1)CCC(C)C3)c1ccc(Cl)cc1` (centres undefined), for which the growth was 62.8% in assay [1]; 41.5% in assay [19]; 35.3% in [2]; 26.7% in [3]; 31.7% in assay [4]; -14.9% (active) in [5]. The growth in [6] is 4.83% (active); in [7], 6.72% (active); in assay [8], 25.4%; in [10] it was 31.5%; in assay [11], 29.2%; in assay [12] it was 17%. Besides, the growth in assay [13] was 32.8%; in assay [14], 13.4%; in [15], 12.8%; in [17], 12.6%; in assay [18], 14%.
Take `CS(=O)(=O)c1ccc2c(c1)c1c(n2S(=O)(=O)c2ccc(Cl)cc2)CCCC1`: the growth in assay [1] was 5.37% (active); in assay [19], -1.4% (active); in assay [2], 30.1%; in [3] it was 25.6%; in assay [4], 30.7%; in [5], 26.7%. Moreover, the growth is 15.5% in assay [6]; 36.5% in assay [7]; 64.2% in assay [8]; 48% in [10]; 37.8% in assay [12]; 65.7% in assay [13]. For the same molecule, the growth was 46.9% in [14]; 29.3% in assay [15]; -11.2% (active) in [16]; 27.3% in assay [17]; 24.4% in [18].
In the case of `CS(=O)(=O)c1ccc(-c2nn(-c3ccccc3)cc2/C=N/NC(=O)c2ccncc2)cc1`, the growth in assay [1] was 101%; in assay [19], 89%; in assay [2], 96.5%; in assay [3] it was 105%; in [4] it was 98.2%; in [5], 105%. Moreover, the growth in assay [6] was 82.4%; in assay [7], 101%; in [8], 105%; in [9], 107%; in [10], 98.4%; in assay [11], 98.6%. The growth in assay [12] was 94.2%; in assay [13], 97.3%; in [14], 107%; in assay [15], 93.9%; in [16], 113%; in assay [17] it was 102%. For the same molecule, the growth in assay [18] is 97.2%.
As to `CN1C(=O)N(C)C2C1NN=c1s/c(=C\c3ccccn3)c(=O)n12` (centres undefined), the growth in assay [1] is 102%; in assay [19] it was 93%; in assay [2], 96.8%; in [3], 101%; in [4] it was 94.8%; in assay [5], 102%. Further, the growth was 90.6% in [6]; 100% in [7]; 107% in assay [8]; 103% in [9]; 99.4% in assay [10]; 91.3% in assay [12]. In addition, the growth in [13] is 104%; in [14] it was 104%; in assay [15], 100%; in assay [16] it was 105%; in assay [18], 107%.
For `COc1ccc(-c2nc3cc(Cl)c(Cl)cc3n2CC(=O)N=Nc2c(O)[nH]c3ccc(Cl)cc23)cc1`, the growth in assay [1] is 25%; in [19], 57.9%; in assay [2] it was 36.1%; in assay [3], 17.1%; in [4], 37.6%; in assay [5] it was 38.3%. The growth in assay [6] was 38.6%; in [7] it was -58.1% (active); in assay [8], -21.5% (active); in [10], 25.7%; in [11], 23.2%; in [12], 8.66% (active). Moreover, the growth in assay [13] is 60.9%; in assay [14], -33.8% (active); in assay [15], 13.6%; in assay [17] it was 37.4%; in assay [18], 34.5%.
Consider `Cc1cc2nc(C(Cl)Cl)nc(-c3ccco3)n2n1`, for which the growth was 37.2% in [1]; 94.5% in assay [19]; 62.8% in assay [2]; 53.8% in [3]; 73% in assay [4]; 97.8% in assay [5]. Also, the growth is 78.2% in assay [6]; 93.4% in [7]; 87.6% in assay [8]; 103% in [9]; 63.8% in assay [10]; 93.7% in assay [11]. Also, the growth in [12] is 90.7%; in assay [13] it was 89.5%; in assay [14], 22%; in assay [15] it was 51.2%; in assay [16], 51.7%; in assay [17], 98.2%. Moreover, in [18], the growth is 74.3%.
